Bioassay records: PubChem BioAssay, several laboratories
Only some compounds are listed: those with a hit (about 1.8% of all), similar ones and a draw of the others.
VHR inh abs: VHR1 phosphatase inhibitors, primary screen, biochemical, absorbance, uHTS | Dual specificity protein phosphatase 3 (Homo sapiens), P51452 | recombinant VHR phosphatase, pNPP absorbance | inhibition, % at 13.3 µM | 290,000 compounds, 0.52% hits | AID 1654, 2009; in the data active means inhibition above about 50%
BH1578 lux ind: inducers of Vibrio cholerae quorum light production without autoinducers, primary screen, BH1578 luxS cqsA deficient, single point. 350,000 compounds, 0.16% hits. V. cholerae BH1578 lux reporter, luminescence, 6 h. activation, % at 18.7 µM; in the data active means activation mostly above about 9.7%, no sharp cut-off
MazEF act: activators of E. coli MazEF toxin-antitoxin RNase, primary screen, biochemical, fluorescence, uHTS; Endoribonuclease toxin MazF (Escherichia coli (strain K12)), P0AE70; FAM/BHQ RNA-DNA oligo cleavage fluorescence, 5 h; activation, % at 20 µM; 350,000 compounds, 0.32% hits; AID 504720, 2011; in the data active means activation above about 50%
Yp Topo-I inh: Yersinia pestis topoisomerase I inhibitors, primary screen, biochemical, cleavage product accumulation, plate reader, single point; DNA topoisomerase I (Yersinia pestis CO92); Y. pestis Topo-I cleavage product accumulation; activity, % at 10 µM; 360,000 compounds, 0.064% hits; AID 504884, 2011; in the data active means activity above about 50%, passing the limit was not always enough
PrPC TRFRET: inhibitors of human cell surface prion protein PrPC, primary screen, cell-based, TR-FRET | inhibition, % at 13.8 µM | TR-FRET read-out | 370,000 compounds, 0.43% hits; in the data active means inhibition above about 24%; further: 0% = median of the test wells and 100% = reference compound wells
CCHF vOTU inh: CCHFV vOTU protease inhibitors, primary screen, biochemical, Pep-AMC substrate, fluorescence; Crimean-Congo hemorrhagic fever virus L polyprotein viral ovarian tumor (vOTU) protease …; inhibition, % at 11.5 µM; 370,000 compounds, 0.55% hits; AID 651958, 2012; in the data active means inhibition above about 30%; further: 0% = vehicle wells with enzyme and 100% = no enzyme wells
PrPC confirm: confirmation of inhibitors of cell surface human prion protein, confirmation, cell-based, TR-FRET; shares compounds with PrPC TRFRET; inhibition, % at 13.8 µM; 1,500 compounds, 65% hits; cell surface PrPC level; in the data active means inhibition above about 25%
LD9 tox: cytotoxicity in LD9 cells, cytotoxicity control for cell surface PrPc inhibitor project, cell-based, luminescence, high throughput | shares compounds with PrPC TRFRET | luminescence viability | inhibition, % at 13.8 µM | 1,500 compounds, 29% hits | AID 743201, 2013; in the data active means inhibition above about 9.5%
* hit, by the source's call; i = inactive; u = inconclusive; x = not tested or not shown.

SMILES	VHR inh abs	BH1578 lux ind	MazEF act	Yp Topo-I inh	PrPC TRFRET	CCHF vOTU inh	PrPC confirm	LD9 tox
COc1ccc(-c2c(Cc3ccccc3)nc(NC(=O)c3ccccc3)n2Cc2ccc(OC)cc2OC)cc1	x	x	x	x	-2	-5	x	x
CCC[C@@H](/C=C/C(=O)OC(C)(C)C)Sc1ccc(OC)cc1	x	x	x	x	-2	4	x	x
C=CCN=C1NC(c2ccccc2)C(C(=O)OC)=C(C)N1Cc1cccc(C(F)(F)F)c1 (centres undefined)	x	x	x	x	-18	-2	x	x
CC(=O)Oc1ccc(-c2ccc(C(=O)Nc3cccc(S(=O)(=O)N4CCOCC4)c3)cc2)cc1	-2	0	-7	10	25*	-21	23	5
COc1ccc(Cl)cc1-c1n[nH]c(=S)o1	-8	-6	5	3	69*	21	85*	-1
COc1cccc2c1C(=O)c1c(O)c3c(c(O)c1C2=O)CC(O)(C(C)=O)CC3OC1CC(O)C(O)C(C)O1 (centres undefined)	x	-6	-237	25	-50	4	x	x
O=C(Nc1cccc(Cl)c1)Nc1ccc2c(c1)OCO2	3	0	6	-18	32*	6	31*	-3
CCOCc1cc(CN2CCC(CCC(=O)NC3CC3)CC2)ccc1OC	28	i	6	4	-3	0	x	x
O=C(c1ccc(CSc2nc3ccncc3[nH]2)cc1)N1CCN(c2cccc(Cl)c2)CC1	-11	-1	-2	31	31*	26	40*	9.4*
COC(=O)[C@]12C[C@H](CC(=O)NCCCCc3ccccc3)C(=O)N(Cc3ccco3)C1=C[C@H](COCc1ccccc1)O[C@@H]2C	x	x	x	x	-7	9	x	x
Cc1ccsc1/C=C1/SC(N2CCOCC2)=NC1=O	21	x	x	x	x	x	x	x
O=S(=O)(Nc1ccc(Cc2ccncc2)cc1)c1ccc(Br)cc1	16	i	3	-12	36*	-6	31*	4
COc1ccc(CCN2CC(C(=O)OCC(=O)NC(C)c3cccc(Cl)c3)CC2=O)cc1OC (centres undefined)	x	i	6	21	-3	6	x	x
O=C(c1cc(Br)cc(Br)c1)N1CCC(Oc2cccnc2)CC1	x	x	x	x	-4	-5	x	x
COCCNC(=S)N(C)[C@H]1C[C@H]2c3[nH]c4c(-c5cccc(C)c5)cccc4c3CCN2C[C@H]1[C@H](C)O	x	x	x	x	-10	-11	x	x
COc1cccc(NC(=O)CCSc2ccc3ccccc3n2)c1	16	i	-2	4	68*	-9	84*	-7
Cc1ccc(S(=O)(=O)N2CCN(CC(O)c3ccccc3)CC2)cc1C (centres undefined)	41	-1	3	1	57*	0	6	-5
N#CNC(=Nc1cccc(F)c1)SCc1ccccc1F	2	0	-3	5	26*	7	17	8
Cc1ccc(S(=O)(=O)N2CCOC23CCN(C(=O)c2ccc(Cl)cc2Cl)CC3)cc1	-4	0	3	u	48*	17	32*	0
CCOC(=O)CSc1ccc2ccccc2n1	-3	-1	-10	0	28*	-6	61*	-7
CC1=CC2OC3CC4OC(=O)C=CC=CC(=O)OCCC(C)C(O)C(=O)OCC2(CC1O)C4(C)C31CO1 (centres undefined)	x	i	8	-6	x	x	x	x
Cc1cccc2sc(NC(=O)c3cc(S(=O)(=O)N(C)C)ccc3N3CCCC3)nc12	21	i	-10	30	50*	0	31*	-10
COc1ccc(/C=C/c2ccc3c(Br)ccc(O)c3n2)cc1	x	-1	0	-1	-20	3	x	x
Cc1c(OCC(N)=O)ccc2c(-c3ccccc3)cc(=O)oc12	-8	i	13	2	27*	15	-9	-3
O=C(NCc1ccco1)c1cc2n(n1)C(C(F)(F)F)CC(c1ccc(Br)cc1)N2 (centres undefined)	32	0	0	9	3	3	x	x
SMILES	VHR inh abs	BH1578 lux ind	MazEF act	Yp Topo-I inh	PrPC TRFRET	CCHF vOTU inh	PrPC confirm	LD9 tox
COC(=O)[C@]12C[C@H](CC(=O)NCc3ccc(C)o3)C(=O)N(Cc3ccco3)C1=C[C@H](C(C)C)O[C@@H]2C1CC1	x	x	x	x	19	3	x	x
CC(COc1ccc(S(C)(=O)=O)cc1)CN1CCC(C(O)(c2ccccc2)c2ccccc2)CC1 (centres undefined)	x	x	x	x	-12	-3	x	x
CC(C)C[C@H]1COc2cccc(F)c2S(=O)(=O)N1Cc1cn(Cc2ccco2)nn1	x	x	x	x	-4	3	x	x
O=C(c1ccc(Cl)c(Cl)c1)c1cc(-c2ccccn2)c(N2CCOCC2)s1	23	i	-29	21	41*	0	52*	5
CCOc1ccc(C(=O)Nc2cnn(Cc3ccc(Cl)c(Cl)c3)c2)cc1	27	0	17	-4	27*	-5	23	-4
Cc1ccc(S(=O)(=O)N2CCC(C(=O)NCc3cccs3)CC2)cc1	x	x	x	x	7	0	x	x
Cc1ccccc1N1C(=O)CC(Sc2nnc(-c3ccccc3)o2)C1=O (centres undefined)	19	x	-3	-2	30*	4	21	-2
CC(C)=CC(=O)N1CCCC(N2CCN(c3ccc(F)cc3)CC2)C1 (centres undefined)	2	i	12	8	-1	-6	x	x
Cc1onc(-c2c(F)cccc2Cl)c1C(=O)Nc1cc(S(=O)(=O)N2CCCCC2)ccc1O	x	-1	10	4	12	19	x	x
NC(N)=NS(=O)(=O)c1ccc(NC(=S)NC(=O)c2ccncc2)cc1	25	2	10	-1	-2	1	x	x
CCc1c(C)nc2c(-c3ccccc3OC)c(C)[nH]n2c1=O	46	0	19	-1	3	0	x	x
Cc1cccc(NC(=O)CSc2nc(C3CC3)nc3ccccc23)c1	20	-1	3	0	30*	0	28*	-6
CC1=CC2OC3CC4OC(=O)C=CC=CC(C(C)O)OCC(O)C(C)CC(=O)OCC2(CC1O)C4(C)C31CO1 (centres undefined)	x	i	-3	5	88*	5	99*	60*
COc1ccc(N(C)S(=O)(=O)c2cccc(C(=O)OC(C(=O)Nc3cc(C)cc(C)c3)c3ccccc3)c2)cc1 (centres undefined)	-6	0	4	-3	26*	-6	16	-2
NC1=[N+](Cc2ccccc2)C(Cc2ccccc2)C2C(=C3CCCCC3n3c(=O)n(-c4ccccc4)c(=O)n32)N1 (centres undefined)	x	x	x	x	9	1	x	x
COc1cc(C=NO)nc(-c2ccccn2)c1	x	-6	3	3	37*	0	33*	22*
